Laboratory results: PubChem BioAssay AID602397 (The Scripps Research Institute Molecular Screening Center, 2012)
This is one part of the list. Calls of active or inactive are those of the source. How the calls were made is not given here.

Assay: quenching of GFP signal – biochemical, fluorescence, dose response, artefact control for Rin1-Abl interaction inhibitor project, late-stage follow-up (AID 602397)
Details: GFP fluorescence quenching counterscreen

With CN(Cc1c(F)cccc1Cl)C(=O)CNC(=O)c1ccc2c(c1)OCO2 the IC50 was > 67.5 µM (inactive).
